Reference: PubChem BioAssay
For some assays here: Results with a measured potency or affinity are listed apart. The source made the active and inactive calls. Unless noted, how the calls were made is not given here.

Each compound was assayed against Protein kinase 7 (PK7), Plasmodium falciparum 3D7 (PF3D7_0213400) (UniProt Q7YTF7) (assay: inhibition of Plasmodium PK7 catalytic activity – biochemical, TCAMS antimalarial set, Kinase-Glo luminescence (AID 1159587)). Settings: recombinant PfPK7, Kinase-Glo ATP depletion luminescence.
Sequence of Protein kinase 7 (PK7), Plasmodium falciparum 3D7 (PF3D7_0213400) (Q7YTF7 1-343): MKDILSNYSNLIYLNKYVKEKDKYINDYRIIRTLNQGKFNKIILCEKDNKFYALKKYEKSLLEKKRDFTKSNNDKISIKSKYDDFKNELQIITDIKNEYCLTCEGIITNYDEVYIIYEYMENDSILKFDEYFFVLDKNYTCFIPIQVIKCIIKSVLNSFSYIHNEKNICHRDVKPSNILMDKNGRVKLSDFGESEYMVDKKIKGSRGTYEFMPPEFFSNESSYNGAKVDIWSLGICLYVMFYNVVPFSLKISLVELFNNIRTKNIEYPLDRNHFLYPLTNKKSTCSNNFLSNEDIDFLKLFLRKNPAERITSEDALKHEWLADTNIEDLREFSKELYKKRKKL

Structure (SMILES) | outcome
CCc1cn2c3c(cc(C(=O)N[C@@H](Cc4cccc(F)c4)[C@H](O)CNC4CCCCC4)cc13)N(C)S(=O)(=O)CC2 | inactive
CC(C)NCc1ccc(-c2ccc(NC(=O)c3ccc(Cl)cc3)cc2)cc1 | inactive
CCc1ccc(NC(=O)c2ccc(CN3CCCN(CC4CCCCC4)CC3)cc2)cc1 | inactive
COc1cccc(CNC(=O)c2cccc(-c3cccc(CN4CCC(N5CCCC5)CC4)c3)n2)c1 | inactive
CN1CCCC(CN2CCN(Cc3ccc(-c4ccc(-c5nc6ccc(F)cc6[nH]5)cc4)cc3)CC2)C1 (stereo not given) | inactive
Nc1ccc(-c2ccc(NC(=O)Nc3cc(C(F)(F)F)ccc3F)cc2)cn1 | inactive
COc1ccc2nc(N3CCNCC3)nc(NCCCc3ccccc3)c2c1 | inactive
O=C(N[C@H]1CCN(Cc2ccc(OCCN3CCCC3)c3ccccc23)C1)c1ccc(Cl)c(Cl)c1 | inactive
Clc1cc(Nc2ncnc3sc(C#Cc4ncc[nH]4)cc23)ccc1OCc1ccccn1 | inactive
CCCOc1c(CCNCCCCNCCc2ccc3ccccc3c2OCCC)ccc2ccccc12 | inactive
CCN(CC)CCNc1c2ccc(Cl)cc2nc2ccc(OC)nc12 | inactive
CCn1c2c(c(=N)c3ccccc31)CCC2 | inactive
CCCNCc1ccc(-c2ccc(CN(CCOC)C(=O)CCCOCc3ccccc3)cc2)nc1 | inactive
CCNc1cc(C(=O)N[C@@H](Cc2ccccc2)[C@H](O)CNC(C)(C)Cc2cccc(OC)c2)cc(N2CCCC2=O)c1 | inactive
CCOc1ccc(C(C)NC(=O)Cc2ccccc2F)cc1OCC (stereo not given) | inactive
CNC(=O)c1cnc(Nc2ccc(N3CCN(C)CC3)cc2)nc1Nc1ccccc1OC | inactive
CN(C)CCOc1ccnc2ccc(NC(=O)Cc3ccc(-c4ccncc4)c4ccccc34)cc12 | inactive
CC1(C)N=C(N)N=C(N)N1c1cc(Cl)c(Cl)cc1Cl | inactive
CN(/N=C/c1ccc(Cl)cc1)c1nc(NCCc2ccc(O)cc2)nc(N2CCNCC2)n1 | inactive
O=C(NCc1ccccc1F)c1ccc(N2CCC(NCc3cccc(-n4cccn4)c3)CC2)cc1 | inactive

Structure (SMILES) | outcome
COc1cc(F)c2nccc([C@@H](O)CN3CCC(NCc4cc5c(cc4F)OCCO5)CC3)c2c1 | inactive
CCCCCCCCS(=O)(=O)NCCCC1CCN(CCCCCNC(=O)C=Cc2ccc(Cl)c(Cl)c2)CC1 | inactive
Nc1ccc2[nH]cc(C3CCN(CCC4CCN(C(=O)/C=C/c5ccc(Cl)c(Cl)c5)CC4)CC3)c2n1 | inactive
Cc1ccc(S(=O)(=O)N2CCN(C(=O)c3cc(-c4ccccc4)n[nH]3)CC2)cc1 | inactive
CCCNC[C@@H](O)[C@H](Cc1ccccc1)NC(=O)c1cc(NCC)cc(N2CCCC2=O)c1 | inactive
COc1ccc(C2C(C(=O)Nc3ccc4c(c3)OCO4)c3cc(OC)c(OC)cc3C(=O)N2C)cc1 (stereo not given) | inactive
O=C(Cc1ccc(NC(=O)c2ccc(O)c(-c3ccc(Cl)c(Cl)c3)c2)cc1)NCCN1CCOCC1 | inactive
Cc1csc2nc(-c3ccccn3)nc(Nc3ccc4ncsc4c3)c12 | inactive
CC(=O)Nc1ccc(C2NC(=O)NC(c3ccccc3)=C2c2nc3ccccc3s2)cc1 (stereo not given) | inactive
CS(=O)(=O)CCNCc1nc(-c2ccc3c(Nc4ccc(Cl)cc4F)ccnc3c2)cs1 | inactive
Cc1cccc2[nH]c(-c3cccc(-c4ccc(NC(=O)CN5CCOCC5)cc4)c3)nc12 | inactive
Cc1cc(NN=Cc2ccc(Cl)cc2)c2ccc(F)cc2n1 | inactive
N#CN1CC[C@H](CS(=O)(=O)c2cccc(Br)c2)C1 | inactive
CC(C)(C)Oc1ccc(C[C@@H]2NC3(C(=O)N(Cc4ccc(Cl)c(Cl)c4)c4ccccc43)C3C(=O)N(c4ccc(Br)cc4)C(=O)C32)cc1 (stereo not given in full) | inactive
CN(c1ccc(F)cc1)S(=O)(=O)c1ccc(Cl)c(C(=O)Nc2cccc(C#N)c2)c1 | inactive
Ic1cc(Nc2ncnc3ccsc23)ccc1OCc1ccccc1 | inactive
Cc1cc(NC(=O)Nc2ccc3nc(C)oc3c2)c2cc(Cl)ccc2n1 | inactive
Cc1ccc(N2C(N)=NC(N)=NC2c2ccccc2)cc1 (stereo not given) | inactive
Cc1cc(-c2cccc3c(C(=O)N4CCc5cc6nccc(N7CCCN(C)CC7)c6cc54)cccc23)cc(C)n1 | inactive
O=S(=O)(Nc1cc2c(cc1O)CCNCC2)c1ccc(-c2ccc(Cl)cc2)cc1 | inactive

These compounds were tested against Calcium-dependent protein kinase 4 (Plasmodium falciparum (isolate 3D7)) (UniProt Q8IBS5) (assay: PfCDPK4 kinase inhibitors, biochemical, TCAMS library (AID 1159588; cut-off not given, nearly all actives have IC50 up to about 0.91 µM)). Settings: recombinant PfCDPK4, Kinase-Glo ATP depletion luminescence.
Sequence of Calcium-dependent protein kinase 4 (Plasmodium falciparum (isolate 3D7)) (Q8IBS5 whole entry, looked up): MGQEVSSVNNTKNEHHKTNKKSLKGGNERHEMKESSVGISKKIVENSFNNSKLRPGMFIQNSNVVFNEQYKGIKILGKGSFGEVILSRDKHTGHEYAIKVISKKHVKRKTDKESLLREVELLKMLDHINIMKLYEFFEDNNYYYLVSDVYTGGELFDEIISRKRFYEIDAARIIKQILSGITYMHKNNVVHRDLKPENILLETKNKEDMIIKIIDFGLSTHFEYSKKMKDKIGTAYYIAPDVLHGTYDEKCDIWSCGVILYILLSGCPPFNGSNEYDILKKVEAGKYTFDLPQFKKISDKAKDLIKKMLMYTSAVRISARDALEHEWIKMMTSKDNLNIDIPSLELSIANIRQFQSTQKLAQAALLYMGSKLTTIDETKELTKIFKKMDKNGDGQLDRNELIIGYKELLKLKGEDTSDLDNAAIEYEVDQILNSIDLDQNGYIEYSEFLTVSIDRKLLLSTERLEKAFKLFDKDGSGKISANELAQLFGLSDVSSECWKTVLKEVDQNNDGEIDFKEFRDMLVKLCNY

Structure (SMILES) | outcome
CCc1cn2c3c(cc(C(=O)N[C@@H](Cc4cccc(F)c4)[C@H](O)CNC4CCCCC4)cc13)N(C)S(=O)(=O)CC2 | inactive
CC(C)NCc1ccc(-c2ccc(NC(=O)c3ccc(Cl)cc3)cc2)cc1 | inactive
CCc1ccc(NC(=O)c2ccc(CN3CCCN(CC4CCCCC4)CC3)cc2)cc1 | inactive
COc1cccc(CNC(=O)c2cccc(-c3cccc(CN4CCC(N5CCCC5)CC4)c3)n2)c1 | inactive
CN1CCCC(CN2CCN(Cc3ccc(-c4ccc(-c5nc6ccc(F)cc6[nH]5)cc4)cc3)CC2)C1 (stereo not given) | inactive
Nc1ccc(-c2ccc(NC(=O)Nc3cc(C(F)(F)F)ccc3F)cc2)cn1 | inactive
COc1ccc2nc(N3CCNCC3)nc(NCCCc3ccccc3)c2c1 | inactive
O=C(N[C@H]1CCN(Cc2ccc(OCCN3CCCC3)c3ccccc23)C1)c1ccc(Cl)c(Cl)c1 | inactive
Clc1cc(Nc2ncnc3sc(C#Cc4ncc[nH]4)cc23)ccc1OCc1ccccn1 | inactive
CCCOc1c(CCNCCCCNCCc2ccc3ccccc3c2OCCC)ccc2ccccc12 | inactive
CCN(CC)CCNc1c2ccc(Cl)cc2nc2ccc(OC)nc12 | inactive
CCn1c2c(c(=N)c3ccccc31)CCC2 | inactive
CCCNCc1ccc(-c2ccc(CN(CCOC)C(=O)CCCOCc3ccccc3)cc2)nc1 | inactive
CCNc1cc(C(=O)N[C@@H](Cc2ccccc2)[C@H](O)CNC(C)(C)Cc2cccc(OC)c2)cc(N2CCCC2=O)c1 | inactive
CCOc1ccc(C(C)NC(=O)Cc2ccccc2F)cc1OCC (stereo not given) | inactive
CNC(=O)c1cnc(Nc2ccc(N3CCN(C)CC3)cc2)nc1Nc1ccccc1OC | inactive
CN(C)CCOc1ccnc2ccc(NC(=O)Cc3ccc(-c4ccncc4)c4ccccc34)cc12 | inactive
CC1(C)N=C(N)N=C(N)N1c1cc(Cl)c(Cl)cc1Cl | inactive
CN(/N=C/c1ccc(Cl)cc1)c1nc(NCCc2ccc(O)cc2)nc(N2CCNCC2)n1 | inactive
O=C(NCc1ccccc1F)c1ccc(N2CCC(NCc3cccc(-n4cccn4)c3)CC2)cc1 | inactive

Structure (SMILES) | outcome
COc1cc(F)c2nccc([C@@H](O)CN3CCC(NCc4cc5c(cc4F)OCCO5)CC3)c2c1 | inactive
CCCCCCCCS(=O)(=O)NCCCC1CCN(CCCCCNC(=O)C=Cc2ccc(Cl)c(Cl)c2)CC1 | inactive
Nc1ccc2[nH]cc(C3CCN(CCC4CCN(C(=O)/C=C/c5ccc(Cl)c(Cl)c5)CC4)CC3)c2n1 | inactive
Cc1ccc(S(=O)(=O)N2CCN(C(=O)c3cc(-c4ccccc4)n[nH]3)CC2)cc1 | inactive
CCCNC[C@@H](O)[C@H](Cc1ccccc1)NC(=O)c1cc(NCC)cc(N2CCCC2=O)c1 | inactive
COc1ccc(C2C(C(=O)Nc3ccc4c(c3)OCO4)c3cc(OC)c(OC)cc3C(=O)N2C)cc1 (stereo not given) | inactive
O=C(Cc1ccc(NC(=O)c2ccc(O)c(-c3ccc(Cl)c(Cl)c3)c2)cc1)NCCN1CCOCC1 | inactive
Cc1csc2nc(-c3ccccn3)nc(Nc3ccc4ncsc4c3)c12 | inactive
CC(=O)Nc1ccc(C2NC(=O)NC(c3ccccc3)=C2c2nc3ccccc3s2)cc1 (stereo not given) | inactive
CS(=O)(=O)CCNCc1nc(-c2ccc3c(Nc4ccc(Cl)cc4F)ccnc3c2)cs1 | inactive
Cc1cccc2[nH]c(-c3cccc(-c4ccc(NC(=O)CN5CCOCC5)cc4)c3)nc12 | inactive
Cc1cc(NN=Cc2ccc(Cl)cc2)c2ccc(F)cc2n1 | inactive
N#CN1CC[C@H](CS(=O)(=O)c2cccc(Br)c2)C1 | inactive
CC(C)(C)Oc1ccc(C[C@@H]2NC3(C(=O)N(Cc4ccc(Cl)c(Cl)c4)c4ccccc43)C3C(=O)N(c4ccc(Br)cc4)C(=O)C32)cc1 (stereo not given in full) | inactive
CN(c1ccc(F)cc1)S(=O)(=O)c1ccc(Cl)c(C(=O)Nc2cccc(C#N)c2)c1 | inactive
Ic1cc(Nc2ncnc3ccsc23)ccc1OCc1ccccc1 | inactive
Cc1cc(NC(=O)Nc2ccc3nc(C)oc3c2)c2cc(Cl)ccc2n1 | inactive
Cc1ccc(N2C(N)=NC(N)=NC2c2ccccc2)cc1 (stereo not given) | inactive
Cc1cc(-c2cccc3c(C(=O)N4CCc5cc6nccc(N7CCCN(C)CC7)c6cc54)cccc23)cc(C)n1 | inactive
O=S(=O)(Nc1cc2c(cc1O)CCNCC2)c1ccc(-c2ccc(Cl)cc2)cc1 | inactive
